From PubChem BioAssay AID2732 (Emory University Molecular Libraries Screening Center, 2010)
Hit rate of the full screen: of about 220,000 compounds, about 8,200 (3.7%) were called active.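 Rule for the calls: active = compounds that reduced the stress-induced luciferase reporter signal by more than about 70% of percent inhibition (limit read from the data); inactive = the rest.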 The list comes from a sample in which actives are over-represented; it also holds similar structures and randomly drawn compounds.

Test: inhibitors of CHOP promoter induction, primary screen, cell-based, unfolded protein response, luciferase reporter (AID 2732);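 note: 0% = tunicamycin plus vehicle and 100% = wells without tunicamycin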
Details: CHO-K1 CHOP-promoter luciferase, tunicamycin-induced, 15-18 h; at 10 µM; stronger effect = higher value

inhibition, inactive:
NC(=O)COc1ccc(NC(=O)c2ccccc2-c2ccccc2)cc1 6.67%
Cn1cccc1/C=C1\SC(=S)N(NC(=O)c2ccc(Cl)cc2)C1=O 20.4%
CN(c1ccccc1)S(=O)(=O)c1ccc(Cl)c(C(=O)OCC(N)=O)c1 7.63%
COc1ccccc1OCCC(=O)OCC(=O)NC(=O)NC(C)(C)C 44.9%
CC1Cc2ccccc2N1S(=O)(=O)c1ccc(Cl)nc1 (configuration not stated) 9.84%
CCOC(=O)/C(C#N)=C/c1ccc(N2CCN(Cc3ccccc3)CC2)cc1 5.69%
Cc1ccc(-c2csc(-c3cc(C)on3)n2)cc1 -14.2%
Cn1c2ccc(F)cc2c2nnc(NN)nc21 13.9%
O=C(CNC(c1ccccc1)c1ccccc1)Nc1ccc(F)cc1 23.2%
CCn1c2ccccc2c2cc(NC(=O)CNC)ccc21 5.95%
O=C(NC1C2CC3CC(C2)CC1C3)c1ccc(N2CCNCC2)c([N+](=O)[O-])c1 (configuration not stated) -22.1%
CN1CCN(c2ccc(CNS(=O)(=O)c3cccc(F)c3)cc2)CC1 9.01%
O=C(CSc1nnc2n1CCCN2)c1ccccc1 -11.1%
Cn1c(=O)c2c(nc(OCc3cccnc3)n2Cc2ccccc2)n(C)c1=O 7.91%
COc1ccc(C(=O)O/N=C(\N)Cc2ccc(Cl)cc2Cl)cc1OC 60.4%
O=[N+]([O-])c1ccc2c(c1)C(O)n1nc(-c3ccccc3)nc1S2 (configuration not stated) 37.2%
Cc1nc2cc(NC(=O)Nc3cccc(F)c3)ccc2n1C -0.84%
CC(C)(C)c1ccc(NC(=O)COC(=O)CCc2nc3ccccc3c(=O)[nH]2)cc1 20%
COCC(=O)N=Nc1c(O)[nH]c2ccccc12 -14.7%
CCc1ccccc1NC(=O)c1cccs1 39.1%
CSc1sc(C(=O)NNC(=O)c2ccc(Cl)cc2)c2c1C=CCC2 0.19%
CCC1=NN2C(=N)/C(=C/c3cc(C)n(-c4ccccc4)c3C)C(=O)N=C2S1 -8.4%
CCOC(=O)C1=C(C)NC(=O)NC1c1ccccc1 (configuration not stated) 5.41%
O=C1COc2ccc(C(=O)COC(=O)c3cccnc3Cl)cc2N1 -9.06%
CCC(=O)c1ccc(OCC(O)CN2CC(C)OC(C)C2)cc1 (configuration not stated) -8.55%
CNC(=S)NNC(=O)c1ccc(N(C)C)cc1 -5.96%
CCOn1c(SC(C)C)nc2ccccc2c1=O -9.05%
CC(C)(C)C(=O)OCc1nc(-c2ccc(O)c(O)c2)cs1 -105%
CSCC[C@H](NC(=O)NC1CCCC1)C(=O)O -0.23%
COc1cc(C=O)c(Br)cc1OCC(=O)NCc1ccccc1 18%
COc1cccc(C2c3[nH]c4ccccc4c3CCN2Cc2cccc(C)n2)c1 (configuration not stated) 8.45%
Cc1ccc(OC(=O)c2c(C)nn(-c3ccccc3)c2C)cc1 5.12%
O=c1[nH]c(CSc2ccccc2)nc2c1oc1ccccc12 -3.37%
Cc1nn(-c2ccccc2)c(=O)c2noc(C)c12 1.49%
CC(=O)Nc1nc2ccccc2n1Cc1ccc(C)cc1 -14.1%
COCc1cc(=O)[nH]c(SC)n1 -4.77%
Cc1ncn2cc(-c3ccc(Cl)cc3Cl)[nH]c(=O)c12 13.6%
COc1ccc(-c2csc(Nc3ccccn3)n2)cc1 -4.38%
CNCC(O)c1ccc(O)c(O)c1 (configuration not stated) -0.79%
CCN(CC)CCNCC(=O)Nc1ccc(Oc2ccccc2)cc1 -16.4%
Cc1cc(OCCCCOc2ccc(C#N)cc2)ccc1[N+](=O)[O-] 32.1%
S=c1[nH]nc(-c2cccs2)n1/N=C/c1cn(-c2ccccc2)nc1-c1ccc(Cl)cc1 57.5%
CCn1c(/C=C/c2ccc([N+](=O)[O-])o2)nc2ccccc2c1=O 5.31%
CCOc1ccccc1C(=O)NCCCn1ccnc1 -4.75%
COc1ccccc1Oc1ccc(S(=O)(=O)Nc2cccnc2)cc1 44.6%
Cc1ccc2nc(Nc3ncc4c(n3)CC(C)(C)CC4=O)nc(C)c2c1 7.17%
S=c1[nH]nc(-c2cc(-c3ccsc3)n[nH]2)n1-c1ccccc1 0.59%
CCN(CC)CCCN=C(N)N 3.64%
S=c1[nH]nc(-c2cccnc2)n1/N=C/C(Cl)=C\c1ccccc1 -39.3%
Cc1ccc(S(=O)(=O)NNC(=S)NC(C)(C)C)cc1 -12.5%
O=C(c1ccc(=O)oc1)N1CCC(C(O)(c2ccccc2)c2ccccc2)CC1 18.9%
CCCCCCOC(=O)NCC(O)c1ccccc1 (configuration not stated) 1.35%
O=C(O)CSCC(=O)Nc1cccc(C(F)(F)F)c1 -3.97%
CC(C)Nc1ncnc2c1nnn2Cc1ccccc1 21.7%
O=[N+]([O-])c1ccc(NCCCN2CCOCC2)c(Cl)c1 13%
O=C(NC(=O)c1ccccc1N1CCCCC1)Nc1ccc(Br)cc1 -4.77%
Cc1nn(Cc2ccccc2)c(C)c1C(=O)NCCN1C(=O)S/C(=C\c2ccc(F)cc2)C1=O 56.3%
CCOC(=O)C1=C(C)NC(C)=C(C(=O)OCC)C1c1ccccn1 -2.49%
Cn1c(SCC(=O)c2ccc(F)cc2)nnc1-c1ccccn1 6.32%
CN(C)NC(=O)c1csnc1-c1c(Cl)cccc1Cl -5.93%
CC(C)c1c(O)nc(SCCOc2ccc(Cl)cc2)[nH]c1=O 4.19%
C=CCSc1nc(N)cc(=O)[nH]1 14.8%
O=C(CNS(=O)(=O)c1cccc(C(F)(F)F)c1)Nc1ccccc1F -2.12%
CC(=O)Nc1ccc(C(=O)CSc2nc3ccc(C)cc3[nH]2)cc1 37.2%
Cc1nc2cc3c(cc2s1)OCO3 14%
O=C(Nc1ccc(F)cc1)c1cc2c(s1)CCCC2 10.4%
COc1ccc(-c2oc3ncn(Cc4ccco4)c(=N)c3c2-c2ccc(OC)cc2)cc1 -30.9%
Cn1c(=O)c2c(nc(NCc3ccccc3)n2CC(N)=O)n(C)c1=O 9.77%
COc1cc(C(=O)N[C@@H](C)C(=O)NCc2ccco2)cc(OC)c1OC 0.36%
CN(C)/C=C(/C(=O)c1ccc(Cl)c(Cl)c1)c1nnnn1-c1ccccc1 -4.76%
O=C(Nc1ccc(Cl)cc1)Nc1nnc(/C=C/c2ccccc2)s1 46.8%
O=C(Nc1nc2ccc([N+](=O)[O-])cc2s1)c1ccncc1 -12.2%
Cc1ccccc1CSc1nnc(CCCCCNC(=O)OC(C)(C)C)o1 12.7%
CCc1nnc(NS(=O)(=O)c2ccc(N=Cc3c(C)[nH]n(-c4ccc(C)cc4)c3=O)cc2)s1 -15.8%
O=C(NCCN1CCN(Cc2ccccc2)CC1)c1cc2c(=O)[nH]c3ccccc3c2s1 21.6%
O=C(O)[C@@H]1CCCN1c1ncnc2sc3c(c12)CCC3 -1.98%
COCCN(CCOC)S(=O)(=O)c1ccc(/C(O)=C(\C#N)c2nc3ccccc3[nH]2)cc1 1.37%
CC1=C(C)CC2C(=O)N(c3cccc4ccccc34)C(=O)C2C1 (configuration not stated) 19.9%

inhibition, active:
c1ccc2c(NC3C4CC5CC(C4)CC3C5)nc(N3CCOCC3)nc2c1 (configuration not stated) 83.1%
COc1ccc(CCN2C(=O)c3[nH]nc(-c4ccccc4O)c3C2c2ccc(C)cc2)cc1OC (configuration not stated) 75.2%
NC(=O)CC(NC(=O)Cc1cccc2ccccc12)c1ccc(NCc2cc(F)ccc2F)c([N+](=O)[O-])c1 (configuration not stated) 99.3%
CCCCC(CC)CNC(=O)C(=O)C1C(=O)Nc2ccccc21 (configuration not stated) 86.7%
CCCCC(=O)Nc1ccc(C(=O)Nc2cc(C(F)(F)F)ccc2Cl)cc1 94.3%
Cc1ccc(-n2nc(C)c(/C=N/NC(=O)c3cccs3)c2Cl)cc1 99.7%
COc1ccc(CCNC(=O)/C(C#N)=C2\N=C(NC(=O)c3cccs3)c3ccccc32)cc1 81.3%
Cc1cccc(OCCCC(=O)Nc2ccc(S(=O)(=O)N3CCCC3)cc2)c1 89%
O=c1cc(N2CCCCC2)c(-c2ccccc2)nn1Cc1cccc(F)c1 74.7%
O=S(=O)(c1ccc(F)cc1)N1CCN(Cc2ccccc2C(F)(F)F)CC1 88%
COc1ccc(CS(=O)/C(Cl)=C(/Cl)C(=O)Nc2ccc(OC)nc2)cc1 (configuration not stated) 107%
FC(F)(F)c1cc(-c2ccco2)nc(N2CCOCC2)n1 101%
C(=N\Nc1ccc2ccccc2n1)/c1ccc2c(c1)OCO2 71%
COc1cc(/C=N/NC(=O)Nc2ccccc2)ccc1OCCOc1ccccc1C 104%
CCC(C)c1ccc(O)c(/C=N/O)c1 (configuration not stated) 71.8%
CCN1/C(=C\c2ccc3ccccc3[n+]2CC)Sc2cc(C)ccc21 87.5%
Cc1ccccc1NC(=O)C(C)c1ccc(-c2ccccc2)c(F)c1 (configuration not stated) 70.4%
CCc1c(C)sc(NC(=O)c2ccc(Br)o2)c1C(=O)OC 88.9%
Cc1ccc(NC(=O)/C(=C/c2ccc([N+](=O)[O-])cc2)NC(=O)c2ccccc2)cc1 104%
